Reference: PubChem BioAssay (Tox21)
Inconclusive results are not listed. A call without a number means that no potency is given here. The source made the active and inactive calls. Unless noted, calls come from the whole dose curve. Bridge positions count the residues as written; N and C are the ends. Square brackets hold non-standard residues; d marks the D form. Peptide text beside a SMILES is read from it. hArg = N=C(N)NCCCC[C@H](N)C(=O)O; Mpa = O=C(O)CCS

Key:
[1] = Nuclear factor erythroid 2-related factor 2/antioxidant responsive element (Nrf2/ARE) small molecule agonists: qHTS cell viability counter screen in human keratinocytes (AID 1919968; active = well fitted curve in the direction sought with a large enough effect in the repeat runs; an effect the other way counts as inactive or inconclusive; note: nearly all actives have a fitted effect of over 55% in size; note: potency is the fitted concentration of half-maximal effect)
Procedure, shortened: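 HaCaT ARE reporter line, 1,500 cells/well; 5 h settle, 37 C/5% CO2; cpd in DMSO pinned; 23 h exposure; CellTiter-Fluor, 1 h; fluorescence.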

[2] = Nuclear factor erythroid 2-related factor 2/antioxidant responsive element (Nrf2/ARE) small molecule agonists: luciferase reporter gene qHTS assay in human keratinocytes (AID 1919969); note: nearly all actives have a fitted effect of over 35% in size; note: potency is the fitted concentration of half-maximal effect
[3] = target: Gonadotropin-releasing hormone receptor (Homo sapiens) (UniProt P30968); assay: Human gonadotropin-releasing hormone receptor (GnRHR) small molecule agonists, calcium flux assay in GnRHR-HEK293 cells (AID 1920063); note: nearly all actives have a fitted effect of over 35% in size
Procedure, shortened: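 GnRHR-HEK293, 1500 cells/well, 18 h 37 C/5% CO2; Ca dye 1 h 37 C; cpd pinned (DMSO), agonist mode; kinetic FL 480/540, 3 min, 1 s reads; 15 conc, n=3.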

[4] = target: KiSS-1 receptor (Homo sapiens) (UniProt Q969F8); assay: Human kisspeptin (KISS1R) small molecule agonists, calcium flux assay in KISS1R-HEK293 cells (AID 1920064; active = well fitted curve in the direction sought with a large enough effect in the repeat runs; an effect the other way counts as inactive or inconclusive)
Procedure, shortened: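 Stable human KISS1R HEK293 line; 18 h plating, 37 C/5% CO2; calcium dye 1 h 37 C; compound pin transfer; kinetic fluorescence Ex/Em 480/540, 3 min.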

[5] = G protein-coupled receptor (GPCR) small molecule agonists, calcium flux assay: HEK293 wild type cell line counter screen (AID 1920065)
Procedure, shortened: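 Kinetic fluorescence at Ex/Em 480/540, recorded every second over 3 min, served as the read-out after compound addition. Each compound was tested at 15 concentrations in triplicate on cells pre-loaded with calcium dye for 1 h.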

[6] = p53 small molecule agonists, cell-based qHTS assay with human liver microsomes: qHTS cell viability counter screen (AID 1963579); note: nearly all actives have a fitted effect of over 45% in size
Procedure, shortened: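 Cells carrying the p53 response-element beta-lactamase reporter are treated for 16 h at 37 C with test compounds in the presence of human liver microsomes and NADPH (both 0.5 mg/mL final); ATP-based CellTiter-Glo luminescence then reports viability.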

[7] = p53 small molecule agonists, cell-based qHTS assay with rat liver microsomes: qHTS cell viability counter screen (AID 1963580); note: nearly all actives have a fitted effect of over 45% in size
Procedure, shortened: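 Intracellular ATP, by CellTiter-Glo luminescence, defines viability. HCT-116 p53RE-bla cells, 4,000 per well, were compound-treated in the presence of rat liver microsomes and NADPH for 16 h at 37 C.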

[8] = p53 small molecule agonists, cell-based qHTS assay: qHTS cell viability counter screen (AID 1963581); note: nearly all actives have a fitted effect of over 45% in size
Procedure, shortened: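 HCT-116 p53RE-bla cells, 4,000/well, plated 5 h before compound pin transfer; 16 h at 37 C; bla substrate 2 h RT; then CellTiter-Glo, 30 min RT, luminescence.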

[9] = p53 small molecule agonists, cell-based qHTS assay (AID 1963582; active = well fitted activation curve with a large enough effect in the signal ratio in the repeat runs, not every such curve was filed as active; the % refers to the signal ratio)
Procedure, shortened: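 Reporter line: p53RE-bla. Pre-incubation 5 h, 37 C, 5% CO2; compound (DMSO, pin tool) 16 h, 37 C; B/G FRET substrate 2 h RT; fluorescence intensity read.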

[10] = target: 5-hydroxytryptamine receptor 2A (Homo sapiens) (UniProt P28223); assay: 5-hydroxytryptamine receptor 2A (HTR2A) small molecule antagonists, cell-based qHTS assay (AID 1963586); note: nearly all actives have a fitted effect of over 45% in size
Procedure, shortened: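 Antagonist-mode intracellular calcium assay: DOI (4 nM) added after 5 min compound pre-incubation at room temperature to dye-loaded HTR2A-CHO cells. Fluorescence followed for 3 min, sampled every second.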

[11] = target: 5-hydroxytryptamine receptor 2A (Homo sapiens) (UniProt P28223); assay: 5-hydroxytryptamine receptor 2A (HTR2A) small molecule agonists, cell-based qHTS assay (AID 1963587); note: nearly all actives have a fitted effect of over 30% in size; note: potency is the fitted concentration of half-maximal effect
Procedure, shortened: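 Kinetic calcium-flux fluorescence (2 min, 1 sec intervals) after compound addition in agonist mode. HTR2A-CHO cells were cultured 18 h, then dye-loaded 1 h at 37 C.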

[12] = target: Muscarinic acetylcholine receptor M1 (Homo sapiens) (UniProt P11229); assay: Cholinergic receptor muscarinic 1 (CHRM1) small molecule antagonists, cell-based qHTS assay (AID 1963588); note: nearly all actives have a fitted effect of over 40% in size; note: potency is the fitted concentration of half-maximal effect
Procedure, shortened: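 CHRM1-CHO calcium-flux assay, antagonist mode. Cells were seeded 18 h, dye-loaded 1 h at 37 C and given compound for 5 min at RT, then acetylcholine was added at 50nM. FDSS fluorescence was read 3 min; 15 concentrations, three runs.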

[13] = target: Muscarinic acetylcholine receptor M1 (Homo sapiens) (UniProt P11229); assay: Cholinergic receptor muscarinic 1 (CHRM1) small molecule agonists, cell-based qHTS assay (AID 1963589); note: nearly all actives have a fitted effect of over 35% in size
Procedure, shortened: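 Human M1 in stable CHO line; 18 h plating, 1 h dye load 37 C; cpd added (agonist mode); Ca2+ fluorescence kinetic read, 1 s intervals; 15 conc, 3 runs.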

[14] = cAMP Responsive Elements (CRE) small molecule agonists, cell-based qHTS assay (AID 1963590)
Procedure, shortened: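 HEK 293T CRE-bla, 2,000 cells/well, 18 h preincubation 37 C/5% CO2; cpds (DMSO) pinned, 3 h; LiveBLAzer B/G FRET substrate, 2 h RT.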

[15] = cAMP Responsive Elements (CRE) small molecule antagonists, cell-based qHTS assay (AID 1963591; active = well fitted inhibition curve with a large enough effect in the signal ratio in the repeat runs, not every such curve was filed as active; the % refers to the signal ratio)
Procedure, shortened: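 Beta-lactamase reporter read by FRET substrate (LiveBLAzer B/G) after 2 h at room temperature. CRE-bla HEK293T cells had received compound plus 0.25 uM (final) NKH477 for 3 h at 37 °C.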

[16] = target: Beta-2 adrenergic receptor (Homo sapiens) (UniProt P07550); assay: Adrenergic beta2 receptor (ADRB2) small molecule antagonists, cell-based qHTS assay (AID 1963592); note: series mostly up to about 92 µM; nearly all actives have a fitted effect of over 50% in size
Procedure, shortened: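 Cells (CHO, stable ADRB2 overexpression) incubated 18-20hr at 37C; compounds added from DMSO; agonist mix (1nM isoproterenol, 100uM IBMX, 25uM Ro-20-1724) added; 0.5hr RT; d2-cAMP and anti-cAMP-cryptate added; 1hr RT; 665/615 nm read.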

[17] = target: Beta-2 adrenergic receptor (Homo sapiens) (UniProt P07550); assay: Adrenergic beta2 receptor (ADRB2) small molecule agonists, cell-based qHTS assay (AID 1963593);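 note: CHO cells stably overexpressing human ADRB2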
Procedure, shortened: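 CHO cells stably over-expressing ADRB2 were plated overnight at 37C, then dosed with compounds plus a stimulation mix containing 100uM IBMX and 25uM Ro-20-1724 for 0.5hr at room temperature. cAMP was measured by HTRF competition, 1hr.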

[18] = target: D(2) dopamine receptor (Homo sapiens) (UniProt P14416); assay: Dopamine D2 receptor (DRD2) small molecule antagonists, cell-based qHTS assay (AID 1963595; active = well fitted inhibition curve with a large enough effect in the signal ratio in the repeat runs, with a control signal flat; the % refers to the signal ratio)
Procedure, shortened: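 In this cell-based antagonist screen, compounds act for 10 min at room temperature before a 30 min challenge with 12 nM quinpirole and 200 nM NKH477. cAMP is quantified by HTRF competition in DRD2-HEK293 cells containing 0.1 mM Ro20-1724.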

[19] = target: D(2) dopamine receptor (Homo sapiens) (UniProt P14416); assay: Dopamine D2 receptor (DRD2) small molecule agonists, cell-based qHTS assay (AID 1963594); note: nearly all actives have a fitted effect of over 35% in size
Procedure, shortened: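 cAMP accumulation in DRD2-HEK293 cells measured by HTRF after 1 h detection; compounds added 10 min before NKH477 (200nM […]) forskolin-analogue stimulation, 30 min at room temperature, with Ro20-1724 present at 0.1 mM final.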

[20] = p53 small molecule agonists, cell-based qHTS assay with rat liver microsomes (AID 1963578)
Procedure, shortened: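 Read-out is beta-lactamase reporter fluorescence (LiveBLAzer, 2 h, room temperature, dark) in p53RE-bla cells treated 16 h at 37 C with compound, rat liver microsomes and NADPH, both 0.5 mg/mL final.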

Muscarinic acetylcholine receptor M1 (Homo sapiens), sequence (P11229 whole entry, looked up): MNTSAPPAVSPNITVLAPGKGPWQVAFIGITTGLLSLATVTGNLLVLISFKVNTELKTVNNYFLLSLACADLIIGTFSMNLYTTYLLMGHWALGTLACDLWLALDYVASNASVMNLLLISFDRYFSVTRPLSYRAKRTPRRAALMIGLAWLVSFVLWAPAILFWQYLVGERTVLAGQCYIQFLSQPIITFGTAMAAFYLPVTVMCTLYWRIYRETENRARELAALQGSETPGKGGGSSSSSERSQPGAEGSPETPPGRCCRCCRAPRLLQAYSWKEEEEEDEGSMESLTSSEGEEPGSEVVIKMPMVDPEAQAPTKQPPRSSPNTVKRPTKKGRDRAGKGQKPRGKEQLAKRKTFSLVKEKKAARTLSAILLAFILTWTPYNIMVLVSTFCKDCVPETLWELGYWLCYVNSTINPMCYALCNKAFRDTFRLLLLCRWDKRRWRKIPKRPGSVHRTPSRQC
KiSS-1 receptor (Homo sapiens), sequence (Q969F8 whole entry, looked up): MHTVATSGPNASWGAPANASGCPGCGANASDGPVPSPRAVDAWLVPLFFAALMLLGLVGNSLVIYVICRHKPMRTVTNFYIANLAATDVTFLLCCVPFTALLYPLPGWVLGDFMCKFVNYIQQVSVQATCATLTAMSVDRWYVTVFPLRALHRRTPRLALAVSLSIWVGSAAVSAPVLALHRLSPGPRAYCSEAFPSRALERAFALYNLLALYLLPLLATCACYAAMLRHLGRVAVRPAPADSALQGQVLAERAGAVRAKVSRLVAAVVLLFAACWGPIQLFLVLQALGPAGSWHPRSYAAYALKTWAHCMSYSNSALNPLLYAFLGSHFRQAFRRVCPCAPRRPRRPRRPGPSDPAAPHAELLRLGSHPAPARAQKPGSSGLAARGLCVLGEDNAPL
D(2) dopamine receptor (Homo sapiens), sequence (P14416 whole entry, looked up): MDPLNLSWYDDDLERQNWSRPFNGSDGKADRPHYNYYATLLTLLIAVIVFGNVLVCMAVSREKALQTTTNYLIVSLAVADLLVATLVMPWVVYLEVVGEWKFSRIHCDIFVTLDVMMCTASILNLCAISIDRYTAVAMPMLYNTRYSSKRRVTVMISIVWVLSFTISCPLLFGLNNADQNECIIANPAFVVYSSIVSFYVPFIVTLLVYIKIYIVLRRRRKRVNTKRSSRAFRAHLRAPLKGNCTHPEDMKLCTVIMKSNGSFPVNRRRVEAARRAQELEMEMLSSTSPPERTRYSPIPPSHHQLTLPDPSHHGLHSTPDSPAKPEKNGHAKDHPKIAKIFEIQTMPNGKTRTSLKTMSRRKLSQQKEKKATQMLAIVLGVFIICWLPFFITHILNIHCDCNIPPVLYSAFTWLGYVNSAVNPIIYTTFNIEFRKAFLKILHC
Beta-2 adrenergic receptor (Homo sapiens), sequence (P07550 whole entry, looked up): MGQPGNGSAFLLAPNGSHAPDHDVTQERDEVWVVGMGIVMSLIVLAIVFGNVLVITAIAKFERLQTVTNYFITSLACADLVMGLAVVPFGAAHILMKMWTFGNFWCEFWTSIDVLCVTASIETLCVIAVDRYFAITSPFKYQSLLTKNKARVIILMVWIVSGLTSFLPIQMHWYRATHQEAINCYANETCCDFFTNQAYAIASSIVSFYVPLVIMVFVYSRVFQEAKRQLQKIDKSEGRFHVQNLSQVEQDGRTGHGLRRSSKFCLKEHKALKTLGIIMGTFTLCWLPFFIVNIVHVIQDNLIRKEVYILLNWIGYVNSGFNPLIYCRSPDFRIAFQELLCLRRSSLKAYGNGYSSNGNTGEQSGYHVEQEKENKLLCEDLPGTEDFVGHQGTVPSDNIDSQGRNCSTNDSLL
5-hydroxytryptamine receptor 2A (Homo sapiens), sequence (P28223 whole entry, looked up): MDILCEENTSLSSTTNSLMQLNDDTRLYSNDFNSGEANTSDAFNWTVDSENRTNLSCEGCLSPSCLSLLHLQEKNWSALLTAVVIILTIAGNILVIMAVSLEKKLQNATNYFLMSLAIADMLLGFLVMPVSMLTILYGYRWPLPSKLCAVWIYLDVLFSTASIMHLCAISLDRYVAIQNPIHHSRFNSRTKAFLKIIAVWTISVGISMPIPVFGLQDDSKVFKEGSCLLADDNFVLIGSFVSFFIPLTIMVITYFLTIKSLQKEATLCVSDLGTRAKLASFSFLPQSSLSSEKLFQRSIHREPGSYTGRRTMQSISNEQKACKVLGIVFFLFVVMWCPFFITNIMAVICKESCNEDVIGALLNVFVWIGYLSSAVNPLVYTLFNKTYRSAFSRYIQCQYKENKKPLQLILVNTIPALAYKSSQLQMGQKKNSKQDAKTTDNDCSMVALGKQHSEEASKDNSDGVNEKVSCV
Gonadotropin-releasing hormone receptor (Homo sapiens), sequence (P30968 whole entry, looked up): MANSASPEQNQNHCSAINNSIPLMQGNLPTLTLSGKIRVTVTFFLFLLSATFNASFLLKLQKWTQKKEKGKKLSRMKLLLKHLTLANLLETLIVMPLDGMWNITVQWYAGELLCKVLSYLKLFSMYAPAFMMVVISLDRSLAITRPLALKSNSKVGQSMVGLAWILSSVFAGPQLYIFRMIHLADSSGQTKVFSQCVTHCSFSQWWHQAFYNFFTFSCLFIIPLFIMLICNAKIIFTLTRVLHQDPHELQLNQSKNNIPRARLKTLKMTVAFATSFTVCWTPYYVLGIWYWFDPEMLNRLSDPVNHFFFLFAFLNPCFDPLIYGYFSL

| SMILES | Potency [1] | Potency [2] | Potency [3] | Potency [4] | Potency [5] | Potency [6] | Potency [7] | Potency [8] | Potency [9] | Potency [10] | Potency [11] | Potency [12] | Potency [13] | Potency [14] | Potency [15] | Potency [16] | Potency [17] | Potency [18] | Potency [19] | Potency [20] |
| --- | --- | --- | --- | --- | --- | --- | --- | --- | --- | --- | --- | --- | --- | --- | --- | --- | --- | --- | --- | --- |
| CCCCNCCCC | inactive | inactive | inactive | inactive | inactive | inactive | inactive | inactive | inactive | inactive | inactive | inactive | inactive | inactive | inactive | inactive | inactive | inactive |  |  |
| NC(=O)[C@@H]1CSSCCC(=O)N[C@@H](CCCCN=C(N)N)C(=O)NCC(=O)N[C@@H](CC(=O)O)C(=O)N[C@@H](Cc2c[nH]c3ccccc23)C(=O)N2CCC[C@H]2C(=O)N1 ([Mpa][hArg]GDWPC-NH2; disulfide 1-7) | inactive | inactive | inactive | inactive | inactive | inactive | inactive | inactive | inactive |  |  |  |  | inactive | inactive | inactive | inactive | inactive | inactive |  |
| COc1ccc(NC(=O)CC(C)=O)cc1 | inactive | inactive | inactive | inactive | inactive | inactive |  |  |  | inactive | inactive | inactive | inactive | inactive | inactive | inactive | inactive | inactive | inactive |  |
| Cc1ccc(O)c(C(=O)c2ccccc2)c1 | inactive | inactive | inactive | inactive | inactive |  | inactive | inactive |  | inactive | inactive | inactive | inactive |  |  | inactive | inactive |  | inactive |  |
| COC(=O)Nc1nc2ccc(C(=O)C3CC3)cc2[nH]1 | inactive | 8.41 µM (active) | inactive | inactive | inactive |  |  |  |  | inactive | inactive | inactive | inactive | inactive | inactive | inactive |  | inactive | inactive | inactive |
| CCO[Si](CC(C)C)(OCC)OCC | inactive | inactive | inactive | inactive | inactive | inactive | inactive | inactive |  | inactive | inactive | inactive | inactive | inactive | inactive | inactive |  | inactive | inactive |  |
| C=CC(=O)OCC(C)OCC(C)OCC(C)OC(=O)C=C (stereo unspecified) | 61.1 µM (active) | 24.3 µM (active) | inactive | inactive | inactive |  |  | inactive |  | inactive | inactive | inactive | inactive |  |  |  |  | inactive | inactive | inactive |
| C=CC(=O)OCCn1c(=O)n(CCOC(=O)C=C)c(=O)n(CCOC(=O)C=C)c1=O | 30.6 µM (active) | 15.4 µM (active) | inactive | inactive | inactive |  |  |  |  | inactive | inactive | inactive | inactive |  |  | inactive |  | inactive | inactive | inactive |
| CCCCN(CCN(CCCC)C(=O)N1CCOCC1)C(=O)N1CCOCC1 | 29.8 µM (active) | 21.1 µM (active) | inactive | inactive | inactive |  |  | inactive | inactive |  | inactive | inactive | inactive |  |  | inactive | inactive | inactive | inactive | inactive |
| Cc1cc(C)c(C)c(C)c1 | inactive | inactive | inactive | inactive | inactive |  | inactive |  | inactive | inactive | inactive | inactive | inactive | inactive |  | inactive |  | inactive | inactive |  |
| c1ccc(C[n+]2cccc3ccccc32)cc1 | inactive | inactive | inactive | inactive | inactive | inactive | inactive |  | inactive |  | inactive | inactive | inactive | inactive | inactive | inactive |  | inactive | inactive |  |
| CC[C@]1(O)C[C@H]2CN(CCc3c([nH]c4ccccc34)[C@@](C(=O)OC)(c3cc4c(cc3OC)N(C=O)[C@H]3[C@@](O)(C(=O)OC)[C@H](OC(C)=O)[C@]5(CC)C=CCN6CC[C@]43[C@@H]65)C2)C1 | inactive | 0.596 µM (active) | inactive | inactive | inactive |  |  |  |  |  |  |  |  |  |  | inactive | inactive | inactive |  | inactive |
| CCCCNC1CC(C)(C)NC(C)(C)C1 | inactive | inactive | inactive | inactive | inactive | inactive | inactive |  | inactive | inactive | inactive | inactive | inactive | inactive |  | inactive | inactive | inactive |  |  |
| COc1cc(NS(=O)(=O)c2ccc(N)cc2)nc(C)n1 | inactive | inactive | inactive | inactive | inactive |  |  | inactive | inactive | inactive | inactive | inactive | inactive | inactive |  | inactive |  | inactive | inactive |  |
| CC(C)c1cccc(C(C)C)c1N1C(=O)c2ccc(O)cc2C1=O | inactive | inactive | inactive | inactive | inactive |  |  |  |  | inactive | 43.6 µM (active) | 37.5 µM (active) |  |  |  | inactive | inactive | inactive | inactive |  |
| C/C(=C\c1ccc(C(=O)O)cc1)c1ccc2c(c1)C(C)(C)CCC2(C)C | inactive | inactive | inactive | inactive | inactive | inactive | inactive |  | inactive | inactive | inactive | inactive | inactive | inactive | inactive | inactive |  | inactive | inactive |  |
